Among the data in PubChem BioAssay AID652062 (Broad Institute, 2013) are activity change, negative = inhibition values, retold here.

Among all 1,400 compounds or so, about 1,100 (79%) were called active.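 The calls were made as follows: active = fitted half-maximal concentration of a falling signal no higher than twice the top valid dose in every test run; inconclusive = runs disagree, or flat partial inhibition, or poor fit; inactive = every run inactive: flat, wrong direction, or potency beyond limit.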 The set was probably picked from earlier hits. Not all results are given here. Measured potencies and affinities stand elsewhere.

This assay in a line: inhibitors of clade B AD8 Env fusion, dose response, cell-based, cherry-pick (AID 652062). Conditions: HeLa-AD8 Env / CEM-CCR5 cell fusion, luciferase; at 35 µM (top of the series) unless noted.
Consider `C=CCOc1c(Br)cc(CNc2ccc(NC(=O)C(C)C)c(OC)c2)cc1OC`, for which the activity change, negative = inhibition was found to be 129%. In the case of `Cc1ccc(NC(=O)c2ccc(OCC3CCCO3)cc2)cc1Cl` (stereo not given) it was -7.89%; in that of `CC(NC(=O)c1ccccc1NC(=O)CN1CCc2ccccc2C1)c1ccccc1` (stereo not given), -3.06%.

Regarding `O=C1c2cccnc2C(Nc2ccc(S(=O)(=O)N3CCCCC3)cc2)N1Cc1ccccc1` (stereo not given), the activity change, negative = inhibition amounted to 6.27%. For `O=C1c2cccnc2C(Nc2ccc(S(=O)(=O)N3CCCCCC3)cc2)N1Cc1ccccc1` (stereo not given) the value was -20.4%; for `CCCc1cc(C(=O)NCc2ccc(OC)cc2)no1`, 14.3%.

For the compound `Cc1noc(C)c1S(=O)(=O)N(C)C[C@H]1Oc2ccc(NC(=O)Nc3ccccc3)cc2CC(=O)N([C@H](C)CO)C[C@H]1C`, the activity change, negative = inhibition turned out to be 14.5%.

As for `CCNC(=O)C[C@@H]1CC[C@@H]2[C@H](COC[C@@H](O)CN2C(=O)c2ccccn2)O1`, the activity change, negative = inhibition is 66.2%. For `CC(C)NC(=O)N(C)C[C@@H]1Oc2ccc(NC(=O)C3CC3)cc2CC(=O)N([C@@H](C)CO)C[C@@H]1C` the value was -3.66%; for `CC(C)NC(=O)N(C)C[C@@H]1Oc2ccc(NC(=O)C3CC3)cc2CC(=O)N([C@H](C)CO)C[C@H]1C`, -3.87%; for `Nc1ncn([C@H]2C[C@H](O)[C@@H](CO)O2)c(=O)n1`, 8.34%. In the case of `C[C@@H]1CN([C@@H](C)CO)S(=O)(=O)c2ccc(-c3ccccc3)cc2O[C@H]1CN(C)S(C)(=O)=O` it was 54.4%; in that of `Nc1nc2c(ncn2[C@@H]2O[C@H](C(=O)NCC(c3ccccc3)c3ccccc3)[C@@H](O)[C@H]2O)c(=O)[nH]1`, 19.5%; in that of `C[C@@H]1CN([C@H](C)CO)C(=O)c2cccc(NS(=O)(=O)c3cn(C)cn3)c2O[C@H]1CN(C)C(=O)Nc1ccc(F)cc1`, 0.184%. Regarding `O=C(CC1C(=O)NCCN1Cc1cccc(F)c1)NC1CCCCC1` (stereo not given), the activity change, negative = inhibition was found to be 73.6%. In the case of `CCN(CCn1cccn1)C(=O)CC1C(=O)NCCN1CCc1ccccc1` (stereo not given) it was 27.6%. For `CCCCNC(=O)C[C@H]1C[C@@]2(C(=O)OC)C(=C[C@H](C(C)(C)C)O[C@@H]2C)N(Cc2ccc3c(c2)OCO3)C1=O` the value was 26.7%; for `Cc1ccc2c(c1)c1c3n2CCN(CC(N)=O)C3CCC1` (stereo not given), 38.7%; for `Cc1ccc(Cn2ncc3c(N4CCN(c5ccc(C)cc5)CC4)ncnc32)cc1`, -19.9%.

Regarding `Cc1ccc(-n2ncc3c(N4CCN(c5ccccc5)CC4)ncnc32)c(C)c1`, the activity change, negative = inhibition was -35.1%. For the compound `COc1ccc(NS(=O)(=O)c2cccc(C(=O)NNC(=O)CNC(=O)c3ccc(C)cc3)c2)cc1`, the activity change, negative = inhibition is 3.44%. For `CCOC(=O)[C@]12CCC=C1N(Cc1ccc3c(c1)OCO3)C(=O)[C@H](CC(=O)NCC13CC4CC(CC(C4)C1)C3)C2` the value was 17.3% [at 16 µM].

`COC(=O)[C@]12CCCCC=C1N(Cc1ccco1)C(=O)[C@H](CC(=O)NCCc1ccccc1OC)C2`: the activity change, negative = inhibition amounted to 99.6%. For `C[C@@H]1CN([C@H](C)CO)C(=O)c2cc(NC(=O)Nc3ccccc3)ccc2O[C@@H]1CN(C)S(=O)(=O)c1ccccc1`, the activity change, negative = inhibition was found to be 138%. In the case of `CCOC(=O)[C@@H]1[C@H]2COc3cc(OC)ccc3[C@H]2N2C(=O)N(c3cccc(F)c3)C(=O)[C@@]12C` it was 236%; in that of `C[C@H]1CN([C@@H](C)CO)C(=O)c2cccc(NC(=O)Nc3ccc(C(F)(F)F)cc3)c2O[C@H]1CN(C)S(=O)(=O)c1ccccc1`, -14.4%.

Consider `CCc1nnc(NC(=O)[C@@H](NC(=O)c2cccc(S(=O)(=O)N(CC)CC)c2)C(C)C)s1`, for which the activity change, negative = inhibition is 52.6%. For `CCN(CC)S(=O)(=O)c1ccc(NC(=O)Nc2cccc(C(F)(F)F)c2)cc1` the value was -121%; for `O=C(NCc1ccco1)c1ccc(Cn2c(=O)c3ccccc3n(Cc3cccc(F)c3)c2=O)cc1`, 15.9%; for `CCCCCn1c(C(C)NC(=O)CCC)nc2ccccc21` (stereo not given), -19.3%. For `COc1cc2c(c(OC)c1OC)[C@@]1(c3ccccc3)CCCC[C@H]1[C@@H]2NC(=O)C(F)(F)F` the value was -28.2%; for `Cc1ccc(NS(=O)(=O)c2cc(C(=O)N(C)C3CCN(C)CC3)ccc2Cl)cc1Cl`, 81.1%; for `CCN(c1nc(N)c(C(=O)N=C(N)N)nc1Cl)C(C)C`, -8.55%. In the case of `Cc1[nH]c2ccccc2c1/C=N\NC(=O)c1ccccc1Cl` it was 8.5%. Consider `CN1CCc2ccccc2Cc2[nH]c3ccccc3c2CC1`, for which the activity change, negative = inhibition was -17.8%. For `CC(C)OCCCn1c(=S)[nH]c2ccc(N3CCOCC3)cc2c1=O` the value was -27.3%; for `O=C(NCc1ccccc1)[C@@H]1CCCN1C(=O)[C@@H]1CCCN1C(=O)c1cccc2ccccc12`, -3.32%; for `Cc1cc(C(=O)N2CCC(C(=O)O)CC2)c(C(F)(F)F)o1`, -10.2%. In the case of `C[C@@H]1CN([C@@H](C)CO)C(=O)c2cc(NC(=O)c3ccncc3)ccc2O[C@@H]1CN(C)Cc1ccncc1` it was 34.4%. With `C[C@@H]1CN([C@@H](C)CO)C(=O)c2cc(NC(=O)c3ccccc3)ccc2O[C@@H](C)CCCCO[C@H]1CN(C)Cc1ccc(C(=O)O)cc1`, the activity change, negative = inhibition came out at 52.2%.
